PDI inh: PDI (human) enzyme inhibition | hit rate 0.052% among 350,000 | inhibition, % at 10 µM | PDI insulin aggregation turbidity, A650, 90 min | P07237;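 active = mean inhibition across replicates of 30% or more, whatever share of single replicates reach that level; inconclusive = mean inhibition below 30% while every single replicate reaches 30%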
MLL AF4-AF9 inh: blocks AF4 peptide binding to human AF9; inhibition, % at 10 µM; P42568; hit rate 0.47% among 350,000; AlphaScreen, biotin-AF4 peptide binding to FLAG-AF9;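 active = every replicate reaching a set inhibition limit, whatever the replicate mean, cut at about 25% in these data; inconclusive = mean inhibition reaches that limit but some replicates miss it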
ERp5 block: blocks human ERp5 reductase activity on insulin | ERp5 insulin aggregation, absorbance 650 nm, 90 min | Q15084 | inhibition, % at 9.99 µM | hit rate 0.05% among 350,000;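 active = mean replicate inhibition above about 25%, with every replicate also reaching it, limit read from the data, passing the limit was not always enough; inconclusive = only one of those two criteria met; inactive = neither criterion met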
DENV2 CPE rescue: inhibitors of DENV2 cytopathic effect; DENV2-infected cells, cytopathic effect rescue, plate reader; CPE inhibition, % at 9.99 µM; hit rate 1.7% among 350,000; AID 651640; in the data active = CPE inhibition above about 20%, passing the limit was not always enough; inconclusive = no clear call, values can overlap the other calls; tested in BHK-21 cells
ERAP1 inh: blocks human ERAP1 aminopeptidase activity | Q9NZ08 | recombinant ERAP1, Leu-AMC fluorescence, 60 min | inhibition, % at 10.7 µM | hit rate 0.15% among 340,000 | AID 652197;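 active = mean replicate inhibition of at least 30%, or all replicates individually reaching that 30% level; inactive = mean below 30% and not every replicate reaching it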
A number is an active result; 0 = inactive; ? = inconclusive; - = no result given. Hits are enriched below; roughly 1.8% of the tested compounds scored in any of these assays.

SMILES | PDI inh | MLL AF4-AF9 inh | ERp5 block | DENV2 CPE rescue | ERAP1 inh
Cc1ccc(S(=O)(=O)N(C)C[C@@H]2Oc3ccc(NC(=O)C4CC4)cc3C(=O)N([C@@H](C)CO)C[C@H]2C)cc1 | - | 0 | 0 | 0 | 0
C[C@@H]1CN([C@H](C)CO)C(=O)c2cc(C#CCN(C)C)cnc2O[C@H]1CN(C)Cc1cccc(C(=O)O)c1 | - | 0 | 0 | 30.3 | 0
CN(C(=O)Cn1c(Cl)nc2c1c(=O)n(C)c(=O)n2C)C1CCS(=O)(=O)C1 (configuration not stated) | 0 | 0 | 0 | 0 | 83
N#CC(=Nc1cccc(F)c1)C1=C(O)c2ccccc2C1=O | - | 0 | 0 | 31.8 | 0
Cc1noc(C)c1NC(=O)N(C)C[C@@H]1OCCCC[C@H](C)Oc2ccc(NC(=O)Nc3ccc(C(F)(F)F)cc3)cc2C(=O)N([C@@H](C)CO)C[C@@H]1C | - | 0 | 0 | 29.6 | 0
COc1ccc(NC(=O)N(C)C[C@H]2Oc3ccc(NS(=O)(=O)c4c(C)noc4C)cc3C(=O)N([C@H](C)CO)C[C@H]2C)cc1 | - | 0 | 0 | 0 | 0
C[C@H]1CN([C@@H](C)CO)C(=O)c2cc(C3=CCCCC3)cnc2O[C@@H]1CN(C)C(=O)c1ccccn1 | - | 0 | 0 | 0 | 0
C[C@@H]1CCCCO[C@@H](CN(C)C(=O)CCC(F)(F)F)[C@H](C)CN([C@@H](C)CO)C(=O)c2cc(NC(=O)c3ccncc3)ccc2O1 | - | - | - | 0 | -
COc1ccc2c3c(n(C)c2c1)[C@@H](CO)N(CC1CC1)CC31CN(S(=O)(=O)c2cccs2)C1 | - | 0 | 0 | 0 | 0
C[C@@H]1CCCCO[C@H](CN(C)S(=O)(=O)c2ccc(F)cc2)[C@@H](C)CN([C@H](C)CO)C(=O)c2cc(NC(=O)Nc3cccc4ccccc34)ccc2O1 | - | 0 | 0 | 26.2 | 0
COc1ccc(N(CC(=O)Nc2ccc(S(=O)(=O)N3CCOCC3)cc2)S(C)(=O)=O)cc1OC | 0 | 0 | 0 | 0 | 0
CCOc1ccc(/C=C2\SC(=S)N(CCC(=O)Nc3ccc(C(=O)O)cc3)C2=O)cc1 | 0 | 0 | 0 | 0 | 0
c1ccc(-c2cc3ccccc3[nH]2)cc1 | 0 | 0 | 0 | 27 | 0
COc1ccc2c3c(n(C)c2c1)[C@H](CO)N(Cc1ccccc1Cl)CC31CCN(C(=O)CC2CC2)CC1 | - | 0 | 0 | 31 | -
CCOc1cc(/C=C/C(=O)Nc2ccc(C(=O)NCCN(CC)CC)cc2)ccc1OCC(C)C | 0 | 31 | 0 | 0 | 0
COc1ccc2c3c([nH]c2c1)[C@H](CO)N(C(C)=O)CC31CN(Cc2cc(-c3ccccc3)on2)C1 | - | 26 | 0 | 0 | 0
Cc1cc(C)c2c(c1)/C(=N/Nc1ccc(S(N)(=O)=O)cc1[N+](=O)[O-])CCC2 | 0 | 0 | 0 | 0 | 0
Cc1cnc(CNC(=O)C2CCC(=O)N(Cc3ccc(Cl)cc3)C2)[nH]1 (configuration not stated) | 0 | 0 | 0 | 72 | 0
Oc1ccc(/C=N/N=C/c2ccc(O)c(O)c2)cc1O | 0 | 0 | 0 | 0 | 0
C[C@@H]1CN([C@H](C)CO)C(=O)c2cc(C#C[C@@H](C)O)cnc2O[C@H]1CN(C)C(=O)Cc1ccccn1 | - | 0 | 0 | 0 | 0
CC(C)(C)OC(=O)C[C@H]1C/C=C\C[C@@H](CC(=O)N[C@@H](CO)Cc2ccccc2)C(=O)NC[C@H](c2ccccc2)OC1=O | 0 | 0 | 0 | 58 | 0
CO[C@@H]1CN(C)C(=O)c2cc(NS(C)(=O)=O)ccc2OC[C@@H](C)N(C(=O)C2CCCCC2)C[C@H]1C | - | 0 | 0 | 0 | 0
CO[C@H]1O[C@H](CO)[C@@H](OC(=O)Nc2ccccc2)[C@H](OC(=O)Nc2ccc3c(c2)OCO3)[C@@H]1OC(=O)Nc1ccc2c(c1)OCO2 | - | 27.1 | 0 | 0 | 0
C[C@@H]1CN([C@@H](C)CO)C(=O)c2cc(NS(=O)(=O)c3ccc(F)cc3)ccc2O[C@H]1CN(C)S(=O)(=O)c1cccs1 | - | 0 | 0 | 46.2 | 0
C[C@@H]1CCCCO[C@H](CN(C)C(=O)C2CCCCC2)[C@H](C)CN([C@H](C)CO)C(=O)c2cc(NS(=O)(=O)c3ccc(Cl)cc3)ccc2O1 | - | 0 | 0 | 39 | 0
SMILES | PDI inh | MLL AF4-AF9 inh | ERp5 block | DENV2 CPE rescue | ERAP1 inh
c1ccc(C[C@H]2CN=C(Nc3ccccc3)N2CCCC2CCCCC2)cc1 | 0 | 0 | 0 | 0 | -
C[C@@H]1CN([C@@H](C)CO)S(=O)(=O)c2ccc(/C=C/c3ccccc3)cc2O[C@@H]1CN(C)C(=O)c1ccccc1 | - | - | - | 0 | -
C[C@H](CO)N1C[C@H](C)[C@H](CN(C)C(=O)c2ccccn2)Oc2ncc(C3=CCCCC3)cc2C1=O | - | 0 | 0 | 62 | 0
CC1CCCCN1CCNC(=O)Cn1nc(-c2ccccc2)ccc1=O (configuration not stated) | 0 | 0 | 0 | - | 0
O=C(N[C@H]1CC[C@H](CC(=O)N2CCCCC2)O[C@@H]1CO)c1ccccn1 | - | 0 | 0 | 28 | -
COC(=O)c1ccc(N2CCN(C)CC2)c(NC(=O)c2sc3ccccc3c2Cl)c1 | 0 | 26 | 0 | 0 | 0

Source: PubChem
